In the supplement of paper PMC9588786 one finds relative cell viability data, which are given here for 38 molecules.

Each structure is given as a SMILES string. Counter-ions that a name gives are not always drawn. ± gives the standard deviation of the averaged measurements.
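Also: viability read as CCK-8 absorbance at 450 nm in cells co-exposed to the GPX4 inhibitor RSL3, relative to a 0.01% DMSO vehicle control.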

For the experiment, the system named is HT-1080. In words: relative cell viability with RSL3 co-treatment (fraction of control); higher = stronger protection from RSL3-induced ferroptosis (higher viability). Conditions: 10 µM.
Regarding `CCN1CCN(Cc2ccc(Nc3ncc(F)c(-c4cc(F)c5nc(C)n(C(C)C)c5c4)n3)nc2)CC1`, the relative cell viability is 0.42 ± 0.026.

Turning to `O=C1NC(=O)/C(=C/c2ccc3c(c2)OC(F)(F)O3)S1`, the relative cell viability worked out at 0.82 ± 0.07.

`CO[C@H]1CC[C@H](N2C(=O)CNc3ncc(-c4ccc(C(C)(C)O)nc4)nc32)CC1`: the relative cell viability was determined as 0.733 ± 0.091.

With `Oc1c(F)cc(-c2cnccc2-c2ccc(N3CCOCC3)cc2)cc1F`, the relative cell viability was found to be 0.757 ± 0.072.

Regarding `FC(F)c1nc2ccccc2n1-c1nc(N2CCOCC2)nc(N2CCOCC2)n1`, the relative cell viability amounted to 0.723 ± 0.14.

As to `Cc1cc(Nc2cc(N3CCN(C)CC3)nc(/C=C/c3ccccc3)n2)n[nH]1`, the relative cell viability is 0.203 ± 0.1.

For `COc1ccc(-c2ccc3ncc4c(c3c2)n(-c2ccc(N3CCNCC3)c(C(F)(F)F)c2)c(=O)n4C)cn1`, the relative cell viability turned out to be 0.29 ± 0.087.

Turning to `CCC(=O)Nc1cccc(Oc2nc(Nc3ccc(N4CCN(C)CC4)cc3OC)ncc2Cl)c1`, the relative cell viability came out at 0.803 ± 0.097.

On to `Cc1c[nH]c2nc(Nc3ccc(N4CCN(C)CC4)c(F)c3)nc(-c3cccc(CC#N)c3)c12`, for which the relative cell viability was determined as 0.123 ± 0.1.

For the molecule `CN(C)Cc1cccc(N=C(c2ccccc2)c2c(O)[nH]c3cc(C(=O)N(C)C)ccc23)c1`, the relative cell viability was 0.79 ± 0.044.

Take `CN(c1ccccc1CNc1nc(Nc2ccc3c(c2)CC(=O)N3)ncc1C(F)(F)F)S(C)(=O)=O`: the relative cell viability is 0.723 ± 0.045.

Consider `C=CC(=O)Nc1cccc(Nc2nc(Nc3ccc(N4CCN(C(C)=O)CC4)cc3OC)ncc2C(F)(F)F)c1` [Rociletinib (CO-1686, AVL-301)], for which the relative cell viability is 0.573 ± 0.2.

Turning to `CC[C@@H]1C(=O)N(C)c2cnc(Nc3ccc(C(=O)N[C@H]4CC[C@H](N5CCN(CC6CC6)CC5)CC4)cc3OC)nc2N1C(C)C` [Volasertib (BI 6727)], the relative cell viability is 0.397 ± 0.15.

In the case of `CO[C@H]1C[C@@H]2CC[C@@H](C)[C@@](O)(O2)C(=O)C(=O)N2CCCC[C@H]2C(=O)O[C@H]([C@H](C)C[C@@H]2CC[C@@H](OP(C)(C)=O)[C@H](OC)C2)CC(=O)[C@H](C)/C=C(\C)[C@@H](O)[C@@H](OC)C(=O)[C@H](C)C[C@H](C)/C=C/C=C/C=C/1C` [Ridaforolimus (Deforolimus, MK-8669)], the relative cell viability amounted to 0.847 ± 0.14.

Regarding `COc1cc2ncc(-c3ccccc3)nc2cc1OC` [Tyrphostin AG 1296], the relative cell viability was 0.567 ± 0.11.

As to `C=CC(=O)Nc1cccc(Nc2nc(Nc3ccc(Oc4ccnc(C(=O)NC)c4)cc3)ncc2F)c1`, the relative cell viability is 0.6 ± 0.056.

Take `Oc1cc(O)cc(/C=C/c2ccc(O)c(O)c2)c1` [Piceatannol]: the relative cell viability is 0.717 ± 0.04.

As to `C[C@H]1[C@H](C)CC[C@]2(C(=O)O)CC[C@]3(C)C(=CC[C@@H]4[C@@]5(C)C[C@@H](O)[C@H](O)[C@@](C)(CO)[C@@H]5CC[C@]43C)[C@H]12` [Asiatic Acid], the relative cell viability was found to be 0.58 ± 0.14.

With `N=C(N)NC(=N)NCCc1ccccc1` [Phenformin HCl], the relative cell viability came to 0.877 ± 0.042.

With `CC(C)CC(NC(=O)C(Cc1ccccc1)NC(=O)C(CCC(N)=O)NC(=O)C(Cc1ccc(O)cc1)NC(=O)C(C)NC(=O)CNC(=O)C(CCCCN)NC(=O)C(Cc1c[nH]c2ccccc12)NC(=O)C(NC(=O)C(Cc1c[nH]c2ccccc12)NC(=O)C(CCCCN)NC(=O)CNC(=O)C(CC(N)=O)NC(=O)C(CCC(=O)O)NC(=O)C(Cc1c[nH]c2ccccc12)NC(=O)C(NC(=O)C(Cc1c[nH]c2ccccc12)NC(=O)C(CO)NC(=O)CNC(=O)C1CCCN1C(=O)C(Cc1c[nH]c2ccccc12)NC(=O)C(CCC(N)=O)NC(=O)C(Cc1ccccc1)NC(=O)CNC(=O)C(N)Cc1c[nH]cn1)C(C)O)C(C)O)C(=O)NC(CCCCN)C(=O)NCC(=O)NCC(=O)NCC(=O)NCC(=O)NC(CO)C(=O)NC(CCCNC(=N)N)C(=O)NC(CCCNC(=N)N)C(=O)NC(CCCNC(=N)N)C(=O)NC(CCCNC(=N)N)C(=O)NC(CCCNC(=N)N)C(=O)NC(CCCNC(=N)N)C(=O)NC(CCCNC(=N)N)C(=O)NC(CCCNC(=N)N)C(=O)NC(CCCNC(=N)N)C(=O)O` (stereo not drawn), the relative cell viability was 0.7133 ± 0.0058.

On to `N#Cc1c(NC(=O)c2cccc3ccccc23)sc2c1CCCC2` [JNK Inhibitor IX], for which the relative cell viability was determined as 0.573 ± 0.049.

As for `CC(C)(C)c1cc(/C=C(\C#N)C(N)=S)cc(C(C)(C)C)c1O` [Tyrphostin AG 879], the relative cell viability was 0.69 ± 0.017.

Regarding `Cc1nc(Nc2ncc(C(=O)Nc3c(C)cccc3Cl)s2)cc(N2CCN(CCO)CC2)n1` [Dasatinib], the relative cell viability stood at 0.553 ± 0.091.

As for `C[C@@]1(C(=O)Nc2ccc(F)nc2)CCCN1c1nc(Nc2cc(C3CC3)n[nH]2)c2cccn2n1`, the relative cell viability was found to be 0.483 ± 0.05.

With `Cc1csc(-c2nnc(Nc3ccc(Oc4ncccc4-c4ccnc(N)n4)cc3)c3ccccc23)c1`, the relative cell viability was found to be 0.56 ± 0.087.

For `CNc1nc(Nc2cn(C(C)(C)C#N)nc2C)ncc1C(F)(F)F`, the relative cell viability stood at 0.757 ± 0.1.

Turning to `COc1c(C)c(C(=O)c2ccc(N)c(C(=O)O)c2)n2ccccc12`, the relative cell viability was 0.653 ± 0.14.

For the molecule `CN(C[C@@H]1COCCO1)S(=O)(=O)Nc1ccc2ccc3ncc(-c4cnn(C)c4)cc3c(=O)c2c1`, the relative cell viability amounted to 0.657 ± 0.25.

Turning to `COc1cc(N2CCC(N3CCN(C)CC3)CC2)ccc1Nc1ncnc(Nc2ccccc2S(=O)(=O)C(C)C)n1`, the relative cell viability worked out at 0.807 ± 0.023.

For the molecule `Cc1cc(O)c2c(c1)C(=O)c1cccc(O)c1C2=O` [Chrysophanic Acid], the relative cell viability was 0.6567 ± 0.0058.

As for `CN1CCN(c2ccc(Nc3cc(-c4cccc(-n5ccc6cc(C7CC7)cc(F)c6c5=O)c4CO)cn(C)c3=O)nc2)CC1`, the relative cell viability came out at 0.763 ± 0.067.

Turning to `CC(C)n1nc(-c2ccc3oc(N)nc3c2)c2c(N)ncnc21`, the relative cell viability came to 0.787 ± 0.058.

As for `Cc1cc2c(F)c(Oc3ncnn4cc(OC[C@@H](C)O)c(C)c34)ccc2[nH]1`, the relative cell viability came to 0.753 ± 0.078.

Consider `CCN(CC)CCCC(C)Nc1nc(C)cc(Nc2ccc3nc(C)cc(N)c3c2)n1` (stereo not drawn), for which the relative cell viability came out at 0.583 ± 0.15.

Take `CS(=O)(=O)c1ccc(-c2cnc(N)c(C(=O)Nc3ccccc3)n2)cc1`: the relative cell viability worked out at 0.713 ± 0.05.

Take `CO[C@@H](C)Cn1c(=O)n(C)c2cnc3ccc(-c4cncc(C(C)(C)O)c4)cc3c21`: the relative cell viability is 0.457 ± 0.13.

As to `CNC(=O)c1ccccc1Sc1ccc2c(/C=C/c3ccccn3)n[nH]c2c1` [Axitinib], the relative cell viability was 0.63 ± 0.22.

On to `Cc1cn(-c2cc(NC(=O)c3ccc(C)c(Nc4nccc(-c5cccnc5)n4)c3)cc(C(F)(F)F)c2)cn1` [Nilotinib (AMN-107)], for which the relative cell viability is 0.507 ± 0.021.
